From PubChem BioAssay AID1159580 (chemical genetic matrix, 2015)
About 2,000 (36%) of roughly 5,500 compounds were called active. Another 18% or so got no clear call; they are omitted. Cut-off read from the data, not from the text of the source: active = normalized growth mostly below about 0.91 (no sharp cut-off); inconclusive = no clear call, values can overlap the other calls; inactive = mostly above about 0.92. This is one part of the list.

Assay: chemical genetic growth profiling, strain panel (AID 1159580);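 note: tested at 20 µM; growth read once vehicle control cultures reached saturation at 30 °C; 1 = growth at the plate median or of vehicle wells; lower values mean less growth of the strain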
Settings: growth OD

Measured: normalized growth

OCC(O)C(O)C(O)C(O)C(O)CO (configuration not stated)
inactive: S. cerevisiae deletion strains, locus YKL009W, strain mrt4, hits give low values 1.05 | S. cerevisiae deletion strains, locus YKL068W, hits give low values 0.98 | S. cerevisiae deletion strains, locus YKL085W, strain MDH1 (second series), hits give low values 1 | S. cerevisiae deletion strains, locus YKL085W, strain MDH1, hits give low values 1 | S. cerevisiae deletion strains, locus YKL160W, strain elf1, hits give low values 1.01 | S. cerevisiae deletion strains, locus YKL190W, strain CNB1, hits give low values 1.02 | S. cerevisiae deletion strains, locus YKR001C, strain vps1, hits give low values 1.01 | S. cerevisiae deletion strains, locus YKR026C, strain gcn3, hits give low values 1.01 | S. cerevisiae deletion strains, locus YKR091W, strain srl3, hits give low values 0.997 | S. cerevisiae deletion strains, locus YLL001W, strain dnm1, hits give low values 0.995 | S. cerevisiae deletion strains, locus YLL026W, hits give low values 0.999 | S. cerevisiae deletion strains, locus YLL041C, strain sdh2, hits give low values 0.998 | S. cerevisiae deletion strains, locus YLR027C, strain aat2, hits give low values 0.997 | S. cerevisiae deletion strains, locus YLR039C, strain RIC1, hits give low values 1.14 | S. cerevisiae deletion strains, locus YLR058C, strain SHM2, hits give low values 1 | S. cerevisiae deletion strains, locus YLR102C, strain apc9, hits give low values 0.987 | S. cerevisiae deletion strains, locus YLR113W, strain HOG1, hits give low values 0.965 | S. cerevisiae deletion strains, locus YLR221C, strain rsa3, hits give low values 1.01 | S. cerevisiae deletion strains, locus YLR258W, strain gsy2, hits give low values 1 | S. cerevisiae deletion strains, locus YLR262C, strain YPT6 (second series), hits give low values 1 | S. cerevisiae deletion strains, locus YLR268W, strain sec22, hits give low values 0.998 | S. cerevisiae deletion strains, locus YLR320W, strain mms22, hits give low values 0.985 | S. cerevisiae deletion strains, locus YLR330W, strain CHS5, hits give low values 0.992 | S. cerevisiae deletion strains, locus YLR342W, strain FKS1 (second series), hits give low values 0.998 | S. cerevisiae deletion strains, locus YLR342W, strain FKS1, hits give low values 0.993 | S. cerevisiae deletion strains, locus YLR357W, strain rsc2, hits give low values 0.974 | S. cerevisiae deletion strains, locus YLR370C, strain arc18, hits give low values 0.999 | S. cerevisiae deletion strains, locus YLR371W, strain rom2, hits give low values 1.03 | S. cerevisiae deletion strains, locus YLR384C, strain iki3, hits give low values 0.995 | S. cerevisiae deletion strains, locus YLR418C, strain cdc73, hits give low values 1 | S. cerevisiae deletion strains, locus YML016C, strain PPZ1, hits give low values 0.988 | S. cerevisiae deletion strains, locus YML032C, strain rad52, hits give low values 0.987 | S. cerevisiae deletion strains, locus YML120C, strain ndi1, hits give low values 0.988 | S. cerevisiae deletion strains, locus YML124C, strain tub3, hits give low values 0.988 | S. cerevisiae deletion strains, locus YMR058W, strain fet3, hits give low values 0.997 | S. cerevisiae deletion strains, locus YMR078C, strain ctf18, hits give low values 0.989 | S. cerevisiae deletion strains, locus YMR125W, strain sto1, hits give low values 0.973 | S. cerevisiae deletion strains, locus YMR129W, hits give low values 0.99 | S. cerevisiae deletion strains, locus YMR205C, strain PFK2, hits give low values 1 | S. cerevisiae deletion strains, locus YMR223W, strain ubp8, hits give low values 1.01 | S. cerevisiae deletion strains, locus YMR231W, strain pep5, hits give low values 0.998 | S. cerevisiae deletion strains, locus YMR307W, strain GAS1, hits give low values 1.12 | S. cerevisiae deletion strains, locus YNL067W, strain RPL9B, hits give low values 1.02 | S. cerevisiae deletion strains, locus YNL071W, strain lat1, hits give low values 1 | S. cerevisiae deletion strains, locus YNL153C, strain GIM3, hits give low values 1.03 | S. cerevisiae deletion strains, locus YNL183C, strain NPR1, hits give low values 0.932 | S. cerevisiae deletion strains, locus YNL209W, strain ssb2, hits give low values 1 | S. cerevisiae deletion strains, locus YNL233W, strain BNI4, hits give low values 1.06 | S. cerevisiae deletion strains, locus YNL248C, strain rpa49, hits give low values 0.99 | S. cerevisiae deletion strains, locus YNL250W, strain rad50, hits give low values 0.987 | S. cerevisiae deletion strains, locus YNL271C, strain bni1, hits give low values 1.01 | S. cerevisiae deletion strains, locus YNL298W, strain CLA4, hits give low values 0.99 | S. cerevisiae deletion strains, locus YNL307C, strain MCK1, hits give low values 0.992 | S. cerevisiae deletion strains, locus YNL322C, strain KRE1 (second series), hits give low values 0.999 | S. cerevisiae deletion strains, locus YNR049C, strain mso1, hits give low values 0.987 | S. cerevisiae deletion strains, locus YNR052C, strain pop2, hits give low values 1.03 | S. cerevisiae deletion strains, locus YOL006C, strain TOP1, hits give low values 1.14 | S. cerevisiae deletion strains, locus YOL012C, strain htz1 0.757 | S. cerevisiae deletion strains, locus YOL147C, strain pex11, hits give low values 0.998 | S. cerevisiae deletion strains, locus YOR001W, strain rrp6, hits give low values 1 | S. cerevisiae deletion strains, locus YOR061W, strain CKA2, hits give low values 0.984 | S. cerevisiae deletion strains, locus YOR069W, strain VPS5, hits give low values 1 | S. cerevisiae deletion strains, locus YOR070C, strain gyp1, hits give low values 0.995 | S. cerevisiae deletion strains, locus YOR080W, strain dia2, hits give low values 0.985 | S. cerevisiae deletion strains, locus YOR083W, strain WHI5, hits give low values 0.996 | S. cerevisiae deletion strains, locus YOR106W, strain vam3, hits give low values 1.01 | S. cerevisiae deletion strains, locus YOR136W, strain idh2, hits give low values 1.01 | S. cerevisiae deletion strains, locus YOR144C, strain elg1, hits give low values 0.991 | S. cerevisiae deletion strains, locus YOR184W, strain ser1, hits give low values 0.982 | S. cerevisiae deletion strains, locus YOR231W, strain MKK1, hits give low values 0.961 | S. cerevisiae deletion strains, locus YOR265W, strain rbl2, hits give low values 0.989 | S. cerevisiae deletion strains, locus YOR270C, strain vph1, hits give low values 0.994 | S. cerevisiae deletion strains, locus YOR290C, strain snf2, hits give low values 0.989 | S. cerevisiae deletion strains, locus YOR316C, strain cot1, hits give low values 0.984 | S. cerevisiae deletion strains, locus YPL051W, strain arl3, hits give low values 1 | S. cerevisiae deletion strains, locus YPL055C, strain LGE1, hits give low values 0.97 | S. cerevisiae deletion strains, locus YPL078C, strain atp4, hits give low values 0.992 | S. cerevisiae deletion strains, locus YPL106C, strain sse1, hits give low values 0.989 | S. cerevisiae deletion strains, locus YPL240C, strain hsp82, hits give low values 0.989 | S. cerevisiae deletion strains, locus YPL241C, strain CIN2, hits give low values 0.998 | S. cerevisiae deletion strains, locus YPL256C, strain CLN2, hits give low values 0.968 | S. cerevisiae deletion strains, locus YPR119W, strain clb2, hits give low values 0.997 | S. cerevisiae deletion strains, locus YPR141C, strain kar3, hits give low values 0.976 | S. cerevisiae deletion strains, locus YPR163C, strain tif3, hits give low values 1.01 | S. cerevisiae deletion strains, locus YPR167C, strain met16, hits give low values 0.993 | S. cerevisiae deletion strains, strain wtn01, hits give low values 0.997 | S. cerevisiae strains, strain wild type, hits give low values 1.03
